Measurements: PubChem BioAssay (NCATS)
Values joined by “and” are separate entries in the source; they are usually repeats but may differ in a detail not shown here. Equal entries are not always repeated. Results filed as inconclusive are left out. Where a call stands in place of a potency, no number is given. Active and inactive are the calls of the source. The call rests on the fitted dose curve; in most records, active means well fitted cell-killing curve with a large enough effect; inconclusive means small, poorly fitted or top-dose-only effect; inactive means flat fitted curve, though single readings scatter.

test: qHTS of pediatric cancer cell lines to identify multiple opportunities for drug repurposing: Primary screen for BT-37 cells (AID 1347094); settings: BT-37 viability, CellTiter-Glo luminescence, 48 h; series mostly up to 57.3 µM
Outline: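 Luminescence from CellTiter-Glo served as readout of metabolically active cells after 48 h compound exposure. Titrations: MIPE 11-point, from 0.78 nM; NPC 8-point, from 0.59 nM (final). Concentration-response curves came straight from the primary screen.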
Potency means the concentration at half of the fitted maximal effect.

Q: Which Potency does the source give for `Cc1cc2c(C(C)C)c(O)c(O)c(C=O)c2c(O)c1-c1c(C)cc2c(C(C)C)c(O)c(O)c(C=O)c2c1O` here?
A: The Potency was 15.5 µM (active) and 24.3 µM (active).

Q: For `NS(=O)(=O)c1cc2c(cc1Cl)NC=NS2(=O)=O`, which Potency is on record?
A: The Potency was “inactive”.

Q: With `COc1cc2c(cc1OC)CN(CCc1ccc(NC(=O)c3cccc4c(=O)c5cccc(OC)c5[nH]c34)cc1)CC2` as the molecule, how does the Potency read?
A: Its Potency is “inactive”.

Q: For `CC1(C)SCCN(S(=O)(=O)c2ccc(OCC#CCO)cc2)[C@@H]1C(=O)NO`, which Potency is on record?
A: The Potency was “inactive”.

Q: Which Potency does the source give for `CCCc1nc2c(C)cc(-c3nc4ccccc4n3C)cc2n1Cc1ccc(-c2ccccc2C(=O)O)cc1` here?
A: The Potency was “inactive”.

Q: With `CC(C)NCC(O)COc1ccc(COCCOC(C)C)cc1` (stereo not given) as the molecule, how does the Potency read?
A: The Potency was “inactive”.

Q: With `NCCc1ccc(O)c(O)c1` as the molecule, how does the Potency read?
A: Its Potency is “inactive”.

Q: Which Potency does the source give for `Oc1ccc(C2CNCCc3c2cc(O)c(O)c3Cl)cc1` (stereo not given) here?
A: The Potency was “inactive”.

Q: For `CCC(C)n1ncn(-c2ccc(N3CCN(c4ccc(OC[C@H]5CO[C@](Cn6cncn6)(c6ccc(Cl)cc6Cl)O5)cc4)CC3)cc2)c1=O` (stereo not given in full), which Potency is on record?
A: The Potency was “inactive”.

Q: Which Potency does the source give for `CCc1ccc(CCOc2ccc(CC3SC(=O)NC3=O)cc2)nc1` (stereo not given) here?
A: The Potency was “inactive”.

Q: With `O=c1n(CCCN2CCN(c3cccc(Cl)c3)CC2)nc2ccccn12` as the molecule, how does the Potency read?
A: Its Potency is “inactive”.

Q: With `CNC(=O)c1ccc(N2C(=S)N(c3ccc(C#N)c(C(F)(F)F)c3)C(=O)C2(C)C)cc1F` as the molecule, how does the Potency read?
A: The Potency was “inactive”.

Q: Which Potency does the source give for `Cc1cnc(NC(=O)C2=C(O)c3ccccc3S(=O)(=O)N2C)s1` here?
A: The Potency was “inactive”.

Q: With `Nc1ccc(S(=O)(=O)Nc2ccnn2-c2ccccc2)cc1` as the molecule, how does the Potency read?
A: Its Potency is “inactive”.

Q: With `NC(=O)c1cnccn1` as the molecule, how does the Potency read?
A: Its Potency is “inactive”.

Q: With `CCCCNc1cc(C(=O)O)cc(S(N)(=O)=O)c1Oc1ccccc1` as the molecule, how does the Potency read?
A: Its Potency is “inactive”.

Q: Which Potency does the source give for `Cc1ccccc1C(OCCN(C)C)c1ccccc1` (stereo not given) here?
A: The Potency was “inactive”.

Q: With `Cc1[nH]c(=O)c(C#N)cc1-c1ccc2nccn2c1` as the molecule, how does the Potency read?
A: Its Potency is “inactive”.

Q: For `OC(CCN1CCCCC1)(c1ccccc1)C1CC2C=CC1C2` (stereo not given), which Potency is on record?
A: Its Potency is “inactive”.

Q: Which Potency does the source give for `NC(=O)c1ccc(I)c([N+](=O)[O-])c1` here?
A: The Potency was “inactive”.

Q: Which Potency does the source give for `CC(c1cc2ccccc2s1)N(O)C(N)=O` (stereo not given) here?
A: Its Potency is “inactive”.

Q: For `O=C1CCC(N2C(=O)c3ccccc3C2=O)C(=O)N1` (stereo not given), which Potency is on record?
A: Its Potency is “inactive”.

Q: With `O=C(O)COCCN1CCN(C(c2ccccc2)c2ccc(Cl)cc2)CC1` (stereo not given) as the molecule, how does the Potency read?
A: The Potency was “inactive”.

Q: With `Cc1ccc(-n2nc(C(C)(C)C)cc2NC(=O)Nc2ccc(OCCN3CCOCC3)c3ccccc23)cc1` as the molecule, how does the Potency read?
A: Its Potency is “inactive”.

Q: Which Potency does the source give for `CC(C)(Sc1ccc(CCN(CCCCC2CCCCC2)C(=O)NC2CCCCC2)cc1)C(=O)O` here?
A: The Potency was 21.7 µM (active).

Q: Which Potency does the source give for `Clc1cccc(Cl)c1NC1=NCCN1` here?
A: Its Potency is “inactive”.

Q: For `CC(C[N+](C)(C)C)OC(N)=O` (stereo not given), which Potency is on record?
A: Its Potency is “inactive”.

Q: For `CS(=O)(=O)c1cccc(CNc2nc(Nc3ccc4c(c3)CCC(=O)N4)ncc2C(F)(F)F)c1`, which Potency is on record?
A: Its Potency is 27.3 µM (active).

Q: With `CC(=O)Oc1ccccc1C(=O)O` as the molecule, how does the Potency read?
A: The Potency was “inactive”.

Q: Which Potency does the source give for `O=C(O)CCc1ccc(NCc2cccc(Oc3ccccc3)c2)cc1` here?
A: The Potency was “inactive”.

Q: For `CC(C)(C)NCC(O)c1ccc(O)c(CO)c1` (stereo not given), which Potency is on record?
A: Its Potency is “inactive”.

Q: For `c1ccc([C@H]2CN3CCSC3=N2)cc1`, which Potency is on record?
A: The Potency was “inactive”.

Q: With `C[C@]12CCC(=O)C=C1CC[C@@H]1[C@@H]2[C@@H](O)C[C@@]2(C)[C@H]1CC[C@]2(O)C(=O)CO` as the molecule, how does the Potency read?
A: The Potency was “inactive”.

Q: With `CNC[C@H](O)c1cccc(O)c1` as the molecule, how does the Potency read?
A: The Potency was “inactive”.

Q: For `N[C@@H]1CONC1=O`, which Potency is on record?
A: Its Potency is “inactive”.
